Most compounds without a hit are left out; they make up all but 2.1% or so of the library.
m-calpain inh: calpain II (pig) inhibition. purified calpain II, fluorogenic peptide substrate, 30 min. 220,000 tested, 0.37% active. inhibition, % at 16 µM;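 active means inhibition above about 50%, limit read from the data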
Arbovirus inh: arbovirus infection inhibition; arbovirus infection cell-based antiviral screen; 200,000 tested, 0.37% active; inhibition, % at 10 µM; in the data active means inhibition above about 30%
HSV replic up: increases HSV replication in cells; HSV replication augmentation in cells, fold increase; maximum fold increase; 220,000 tested, 0.005% active; AID 1956; in the data active means maximum fold increase above about 1.5; inconclusive means no clear call, values can overlap the other calls; tested in PC3 cells
ROMK mod: modulators of human ROMK potassium channel | P48048 | Tet-inducible ROMK, thallium flux fluorescence; actives lie on both sides | B-score at 10 µM | 130,000 tested, 2% active | AID 1918;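 active means signal ratio slope over the read window, or its plate-corrected B-score, at least 3 SD from the plate mean, either direction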;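 further: B-score of the F/F0 ratio slope over 7 to 12 s after thallium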
Target sequence (P48048 whole entry, looked up): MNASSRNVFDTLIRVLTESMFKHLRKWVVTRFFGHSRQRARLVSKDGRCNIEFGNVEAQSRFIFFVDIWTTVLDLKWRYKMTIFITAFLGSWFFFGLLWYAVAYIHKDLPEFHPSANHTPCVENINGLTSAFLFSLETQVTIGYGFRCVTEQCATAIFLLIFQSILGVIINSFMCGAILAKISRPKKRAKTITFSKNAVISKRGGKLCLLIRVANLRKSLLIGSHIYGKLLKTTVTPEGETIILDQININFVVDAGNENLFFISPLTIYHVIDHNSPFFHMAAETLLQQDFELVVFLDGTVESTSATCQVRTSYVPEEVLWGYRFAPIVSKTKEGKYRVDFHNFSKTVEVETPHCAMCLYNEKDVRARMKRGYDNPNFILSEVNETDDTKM
HMGR II inh: blocks class II HMG-CoA reductase of Enterococcus faecalis; purified E. faecalis HMGR, NADPH absorbance 340 nm kinetic; inhibition, % at 10 µM; 190,000 tested, 0.41% active;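 active means inhibition above a set limit, the median over all tested compounds plus 3 SD, cut at about 9.5% in these data; inconclusive means no clear call, values can overlap the other calls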;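 further: enzyme runs in reverse so mevalonate oxidation gives rising NADPH absorbance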
A number is an active result; n = inactive; u = inconclusive; x = not tested or not shown; ! = not active in a repeat.

SMILES | m-calpain inh | Arbovirus inh | HSV replic up | ROMK mod | HMGR II inh
COCC(=O)NCCc1ccc(S(N)(=O)=O)cc1 | n | n | n | x | n
O=C(O)Cc1cn(-c2ccccc2)nc1-c1ccccc1 | n | n | n | n | n
COc1ccc(NS(=O)(=O)c2ccc(NC(=O)c3ccc(CN4CCOCC4)cc3)cc2)cc1 | n | n | n | n | n
COc1ccc(CCNC(=O)C2CCN(Cc3nc(-c4cccc(Cl)c4)oc3C)CC2)cc1OC | n | n | x | x | n
C=CCN1C(=O)C(CC(=O)Nc2ccc(OCCC)cc2)N(CCCN2CCN(Cc3ccccc3)CC2)C1=S (configuration not stated) | n | n | n | n | n
NC(=O)CSc1nnc(-c2ccc([N+](=O)[O-])cc2)o1 | n | n | n | n | 14.2
O=C(c1ccco1)N1N=C(c2cccs2)CC1c1ccco1 (configuration not stated) | n | n | n | n | n
CC(=O)c1ccc(N2CCN(C(=O)Cc3n[nH]c(=O)c4ccccc34)CC2)cc1 | n | n | n | n | 13
NNC(=O)CCN(Cc1ccco1)S(=O)(=O)c1ccc(Cl)cc1 | n | x | n | n | x
Cc1cccc(C)c1NC(=O)CN(C)C(=O)C(c1ccccc1)c1ccccc1 | n | n | n | x | n
O=C(OC1CCCCC1=O)c1cc(Cl)ccc1[N+](=O)[O-] (configuration not stated) | n | n | n | n | n
Cc1c(C(=O)O)cccc1-c1ccc(C=O)o1 | n | n | n | n | n
COc1ccc(OC)c(NC(=O)c2cc(-c3ccc(C)cc3O)n[nH]2)c1 | n | 30.8 | n | n | n
Cc1cccc(OCC(O)Cn2c(=N)n(Cc3ccccc3)c3ccccc32)c1 (configuration not stated) | n | x | n | x | x
Cc1ccc(S(=O)(=O)N(C)C)cc1NC(=O)C(C)OC(=O)/C=C/c1cccs1 (configuration not stated) | n | x | n | x | x
Fc1ccc2nc(Nc3nc4c(F)cccc4s3)sc2c1 | n | 34 | n | x | n
Cc1ccc(C(=O)CC2(O)C(=O)N(C)c3ccccc32)s1 (configuration not stated) | n | n | n | n | 14.3
CCC1CCCCN1S(=O)(=O)c1ccc(NC(=O)c2cccs2)cc1 (configuration not stated) | n | n | n | x | 11.3
COc1cccc(-c2csc(N3CCN(C(=O)Nc4ccc(Cl)cc4)CC3)n2)c1 | n | n | n | n | 9.9
CN1CCN(C(=O)C2=C[C@@H](C3CC3)C[C@@H](OCc3ccc(CO)cc3)O2)CC1 | n | n | n | x | 9.8
COc1ccccc1C(=O)Nc1ccc(C(=O)/C=C/c2cccs2)cc1 | n | n | n | n | n
Cc1cc([N+](=O)[O-])cc(/C=N\NC(=O)C2COc3ccccc3O2)c1O (configuration not stated) | n | x | n | n | x
Oc1ccc(/C=N/NC(=S)N2CCOCC2)cc1 | n | n | n | n | n
COCCN1CC(=O)N(c2cccc(C)c2C)C(c2ccc(Cl)cc2)C1=O (configuration not stated) | n | n | n | x | n
CC1=C/C(=N\NC(=S)Nc2cccnc2)CC(C)(C)C1 | n | n | n | 3.04 | n
SMILES | m-calpain inh | Arbovirus inh | HSV replic up | ROMK mod | HMGR II inh
Cc1ccc(CC2CC(=O)N(c3cc(Cl)ccn3)C2=O)cc1 (configuration not stated) | n | x | n | x | x
O=C1OCc2cccc([N+](=O)[O-])c21 | n | n | n | n | n
COc1ccc2cc(C3NC(=O)c4ccccc4N3)c(Cl)nc2c1 (configuration not stated) | n | n | n | n | 18.9
CCOc1ccc(OCc2ccc(C(=O)N3CCCC(C)C3)cc2)cc1 (configuration not stated) | 70.7 | n | n | n | n
COc1ccc(NS(=O)(=O)c2cc(NC(=O)/C=C/c3cccs3)ccc2N2CCOCC2)cc1 | n | 64 | n | n | n
COc1ccc2oc3cc(C)[n+]([O-])c(-c4ccc(Cl)cc4)c3c2c1 | n | 44.9 | n | n | n
O=C(Nc1nc(-c2ccccc2)ns1)c1cccs1 | n | 30 | n | x | n
CC(=O)Nc1ccc(SCC(=O)N(CCC#N)c2cc(C)cc(C)c2)cc1 | n | 49.0 | n | n | n
CCc1cccc(CC)c1NC(=O)c1cc(CN2C(=O)c3ccccc3C2=O)ccc1OC | 50.1 | n | n | x | n
Cc1cc(C)c2nc(Nc3nc(-c4ccccc4)cc(=O)[nH]3)nc(C)c2c1 | n | x | n | x | x
CCCCCCCn1c2c(c(=N)c3ccccc31)CCC2 | n | n | n | n | n
Cc1csc(NC(=O)c2ccc(C)c(S(=O)(=O)N3CCOCC3)c2)n1 | n | n | n | n | n
C/C(=N\NC(=O)c1c(Cl)c(C)nn1C)c1ccc(NC(=O)c2ccncc2)cc1 | n | 40.6 | n | n | n
Cc1cc(NC(=S)N(CCCN2CCN(C)CC2)Cc2ccco2)ccc1Cl | n | n | n | n | n
COc1ccc(CC(=O)N2CCC(Nc3nc4ccccc4n3Cc3ccc(F)cc3)CC2)cc1 | n | n | n | -3.98 | n
O=C(NCC(=O)N(Cc1cccs1)C(C(=O)NC1CCCCC1)c1ccncc1)c1ccco1 (configuration not stated) | n | n | n | n | 10.9
Cc1ccc(-c2csc(NC(=S)NC(=O)c3ccco3)n2)cc1 | 57.4 | n | n | n | n
CCOC(=O)C1CCN(c2c(NCc3ccc(C(=O)Nc4ccc(C)cc4)cc3)c(=O)c2=O)CC1 | n | x | n | x | x
Oc1ccc(Br)cc1C=Nc1ccc(Cl)cc1 | 93.7 | n | n | n | n
O=C(CSc1ncn[nH]1)Nc1nc(-c2ccccc2)ns1 | n | 41 | n | x | n
N=c1n(Cc2ccccc2)c2ccccc2n1CC(O)COc1ccc(Cl)cc1Cl (configuration not stated) | 52 | n | n | n | n
COCc1ccc(CN2CCc3c([nH]c4ccccc34)C2CC(C)C)o1 (configuration not stated) | n | n | n | n | n
CC1(C)CC(=O)C2=C(C1)OC1=C(C(=O)CC(C)(C)C1)C2c1ccc(O)cc1O | n | n | n | -8 | n
O=C(Cn1nnc(-c2ccccc2NC(=O)c2ccccc2F)n1)NC1CCCC1 | n | n | n | n | n
COC(=O)c1ccccc1NC(=O)c1ccc(COc2cc(C)cc(C)c2)o1 | n | n | n | n | n
SMILES | m-calpain inh | Arbovirus inh | HSV replic up | ROMK mod | HMGR II inh
Cc1cccc(N2C(=O)C(Oc3ccc(Cl)cc3Cl)C2C=O)c1C (configuration not stated) | n | n | n | -4.89 | n
Cc1ncc([N+](=O)[O-])n1CC(C)O (configuration not stated) | n | n | n | x | 15.6!
CCCCn1c(CN2CCN(c3cccc(Cl)c3)CC2)nc2c1c(=O)[nH]c(=O)n2C | n | n | x | n | 9.8
COc1ccccc1CNC(=O)c1ccc(N2CCOCC2)c([N+](=O)[O-])c1 | n | n | n | n | n
CC(=O)c1ccc(N2CCN(C(=O)c3cc(-c4cccnc4)nc4ccc(Br)cc34)CC2)cc1 | n | 32.1 | n | n | n
COc1cc(C)c(-c2[nH]ncc2-c2csc(C)n2)c(O)c1 | n | n | n | n | n
O=C(CCl)N=c1sccn1Cc1cccc2ccccc12 | n | 31 | n | n | n

Compound activity (PubChem)
